Screens (PubChem)
FBW7 act = human FBW7 E3 ligase activation, primary screen; Q969H0; AlphaScreen FBW7–phospho-cyclin E peptide binding, activator screen; normalized activity (activation), % at 26.1 µM; actives 0.13% (n = 650,000); AID 1259310; in the data active = normalized activity above about 1.9%;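 also: purified mutant Fbw7 with reduced substrate affinity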
GPR151 ag = activates the human receptor GPR151 | Q8TDV0 | PathHunter beta-arrestin GPR151 cells, luminescence | activation, % at 11.2 µM | actives 1% (n = 650,000) | AID 1508602; in the data active = activation above about 4.9%;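 also: 0% = median of compound wells and 100% = cells with positive control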
MITF inh = inhibitors of human MITF. actives 0.91% (n = 650,000). AlphaScreen MITF homodimerization, bead proximity signal. AID 1259374. inhibition, % at 2.6 µM. O75030; in the data active = inhibition above about 50%;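 also: 0% = vehicle wells with protein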
Target sequence (O75030 whole entry, looked up): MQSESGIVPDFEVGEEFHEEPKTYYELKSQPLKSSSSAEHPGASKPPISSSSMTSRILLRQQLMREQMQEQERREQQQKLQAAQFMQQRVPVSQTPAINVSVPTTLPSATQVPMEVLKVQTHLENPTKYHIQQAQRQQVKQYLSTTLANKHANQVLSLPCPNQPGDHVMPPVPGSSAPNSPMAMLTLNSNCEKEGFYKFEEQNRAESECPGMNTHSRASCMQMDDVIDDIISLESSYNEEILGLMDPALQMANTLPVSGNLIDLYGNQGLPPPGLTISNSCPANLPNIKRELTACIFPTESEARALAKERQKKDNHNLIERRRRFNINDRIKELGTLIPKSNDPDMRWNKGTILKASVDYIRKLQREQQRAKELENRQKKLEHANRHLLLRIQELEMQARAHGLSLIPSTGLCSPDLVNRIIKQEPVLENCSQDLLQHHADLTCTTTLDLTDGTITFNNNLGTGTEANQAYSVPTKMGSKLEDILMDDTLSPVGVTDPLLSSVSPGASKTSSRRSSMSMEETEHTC
TEAD-YAP block = TEAD-YAP interaction inhibition | HEK-TIYL cells, TEAD-Gal4/YAP UAS-luciferase luminescence | AID 1259422 | inhibition, % at 9.12 µM | actives 1.4% (n = 640,000); in the data active = inhibition above about 32%;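 also: 0% = median of test compound wells and 100% = reference inhibitor wells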
GPR151 conf act = human GPR151 activation, confirmation screen; shares compounds with GPR151 ag; GPR151 PathHunter beta-arrestin cells, luminescence, 90 min; % of EA-reagent control over plate median; activation, % at 11.2 µM; 6,700 tested, under 10 active;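 active = mean percent activation across replicates above the confirmation screen cutoff of 4.91%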
GPR119 counter = activates human GPR119 in a GPR151 counter-screen | GPR119 PathHunter beta-arrestin cells, luminescence, 90 min; 0 = compound-well median, 100 = enzyme-acceptor control | AID 1508611 | activation, % at 11.2 µM | actives 0.3% (n = 6,700) | shares compounds with GPR151 ag;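 active = mean percent activation in the counterscreen above 29.09%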;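 also: counterscreen on off-target GPR119 to flag nonselective hits from the GPR151 activator screen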
* marks the source's active call; other numbers are inactive results; ! = not confirmed by another sample. Sampled rows, rich in hits. Any-hit rate of the full collection: about 3.4%.

Results for Cc1cc2oc(=O)c3c(c2c(O)c1CN1CCN(C)CC1)CCCC3 ?
FBW7 act: 0; GPR151 ag: 9.3*; MITF inh: -16; TEAD-YAP block: 6; GPR151 conf act: 0; GPR119 counter: 8

What do the screens show for `CN1CCN(C(=O)C(O)(c2ccccc2)c2ccccc2)CC1`?
FBW7 act: 0; GPR151 ag: 11*; MITF inh: -4; TEAD-YAP block: -5; GPR151 conf act: 0; GPR119 counter: 1

How did O=C(O)c1c2c(nc3ccccc13)CCNC2 do in these assays?
FBW7 act: 0; GPR151 ag: 6.9*; MITF inh: -2; TEAD-YAP block: -9; GPR151 conf act: 1; GPR119 counter: 8

Results for O=C(/C=C/c1cccs1)NC(=S)N1CC2CC(C1)c1cccc(=O)n1C2 (stereo not drawn) ?
FBW7 act: 0; GPR151 ag: -2; MITF inh: 0; TEAD-YAP block: 13

Results for CCOc1ccccc1NC(=O)N1CCC2(CC1)OCCO2 ?
FBW7 act: 0; GPR151 ag: 13*; MITF inh: 11; TEAD-YAP block: 8; GPR151 conf act: -1; GPR119 counter: -2

How did CN(C)c1ccc(/C=C(\C#N)c2nn(-c3ccccc3)c(N)c2C#N)cc1Br do in these assays?
FBW7 act: 1; GPR151 ag: -1; MITF inh: 14; TEAD-YAP block: -14

Results for CCc1c(C)nc(N)nc1N1N=C1SCC(N)=O ?
FBW7 act: 1; GPR151 ag: 9.5*; MITF inh: 14; TEAD-YAP block: -5; GPR151 conf act: -1; GPR119 counter: -8

Results for CC(=O)C(C)Oc1cc(C)cc2oc(=O)c3c(c12)CCCC3 (stereo not drawn) ?
FBW7 act: 0; GPR151 ag: 22*; MITF inh: 5; TEAD-YAP block: 15; GPR151 conf act: 0; GPR119 counter: 0

What do the screens show for `O=C(c1cccc(Cl)c1)C1CCCN(CCO)C1` (stereo not drawn)?
FBW7 act: 0; GPR151 ag: -2; MITF inh: 2; TEAD-YAP block: 10

How did CN1CCN(c2nc3nc[nH]c(=O)c3[nH]2)CC1 do in these assays?
FBW7 act: 0; GPR151 ag: 3; MITF inh: 5; TEAD-YAP block: 8

Results for C=C(C)[C@H]1CN[C@H](C(=O)O)[C@H]1CC(=O)O ?
FBW7 act: 0; GPR151 ag: 7.6*!; MITF inh: -3; TEAD-YAP block: -3; GPR151 conf act: 0; GPR119 counter: -1

How did COc1cccc(C(c2c(O)[nH]c(=O)[nH]c2=O)N2CCCC(C)C2)c1OC (stereo not drawn) do in these assays?
FBW7 act: 0; GPR151 ag: 19*; MITF inh: 17; TEAD-YAP block: 4; GPR151 conf act: 0; GPR119 counter: 8

How did Cc1nn(Cc2ccccc2)c(C)c1C=O do in these assays?
FBW7 act: 0; GPR151 ag: 5.1*; MITF inh: -2; TEAD-YAP block: -9; GPR151 conf act: 0; GPR119 counter: -1

How did CCOC(=O)C1=C(C)OC(N)=C(C(=O)OCC)C12C(=O)N(CC(N)=O)c1ccccc12 (stereo not drawn) do in these assays?
FBW7 act: 0; GPR151 ag: 9.6*; MITF inh: 2; TEAD-YAP block: 11; GPR151 conf act: 0; GPR119 counter: -5

How did O=C(CN1CC=C(c2ccccc2)CC1)Nc1ccc(N2CCOCC2)cc1 do in these assays?
FBW7 act: 0; GPR151 ag: 0; MITF inh: 14; TEAD-YAP block: 1

Results for CN1C2CCC1CC(OC(=O)C(c1ccccc1)c1ccccc1)C2 (stereo not drawn) ?
FBW7 act: 1; GPR151 ag: 5.1*; MITF inh: 22; TEAD-YAP block: -6; GPR151 conf act: 1; GPR119 counter: 1

How did CCOc1ccc(C2SCC(=O)Nc3c2c(=O)[nH]n3C(CC)CC)cc1 (stereo not drawn) do in these assays?
FBW7 act: 0; GPR151 ag: 7.1*; MITF inh: 8; TEAD-YAP block: 0; GPR151 conf act: 0; GPR119 counter: -15

Results for COc1ccc(CC(C)NCc2cc(NC(C)=O)cc(C(=O)N3CCCC3)c2)cc1 (stereo not drawn) ?
FBW7 act: 0; GPR151 ag: 0; MITF inh: 2; TEAD-YAP block: 1

Results for O=[N+]([O-])c1ccc([As](=O)(O)O)cc1 ?
FBW7 act: 0; GPR151 ag: -2; MITF inh: -9; TEAD-YAP block: 2

How did COc1cc2c(cc1O)[C@@H]1Cc3ccc(OC)c(O)c3CN1CC2 do in these assays?
FBW7 act: 0; GPR151 ag: 6.0*; MITF inh: 14; TEAD-YAP block: 44*; GPR151 conf act: 1; GPR119 counter: -13

What do the screens show for `CC1(C)C(C(=O)NCC2Cc3cccc(-c4cccnc4)c3O2)C1(C)C` (stereo not drawn)?
FBW7 act: 0; GPR151 ag: 1; MITF inh: 7; TEAD-YAP block: 7

Results for C=C[C@H]1CN2CC[C@H]1C[C@H]2[C@H](O)c1ccnc2ccccc12 ?
FBW7 act: 0; GPR151 ag: 5.4*!; MITF inh: -1; TEAD-YAP block: 20; GPR151 conf act: -1; GPR119 counter: 3

What do the screens show for `CC[C@@H]1C(=O)OC[C@@H]1Cc1cncn1C`?
FBW7 act: 0; GPR151 ag: 9.6*!; MITF inh: -7; TEAD-YAP block: 2; GPR151 conf act: 0; GPR119 counter: -6

How did COc1cc(/C=C\c2ccc(OC)c(O)c2)cc(OC)c1 do in these assays?
GPR151 ag: 2; MITF inh: 8

How did CC(Cc1cccc(C(F)(F)F)c1)NCCCc1ccccc1 (stereo not drawn) do in these assays?
FBW7 act: 0; GPR151 ag: 9.1*; MITF inh: -9; GPR151 conf act: 0; GPR119 counter: -5

What do the screens show for `COCCCn1c(N)c(C(=O)NCCOC)c2nc3ccccc3nc21`?
FBW7 act: 0; GPR151 ag: 3; MITF inh: -5; TEAD-YAP block: 17

What do the screens show for `CN1CCN(c2ccc(/C=C(\C#N)C(N)=O)cc2[N+](=O)[O-])CC1`?
FBW7 act: 0; GPR151 ag: 17*; MITF inh: 16; TEAD-YAP block: 0; GPR151 conf act: 1; GPR119 counter: 5

How did CCOC(=O)c1c(CN2CCCCC2)n(Cc2ccccc2)c2cc(Br)c(O)cc12 do in these assays?
FBW7 act: 0; GPR151 ag: 5.0*; MITF inh: -6; TEAD-YAP block: -8; GPR151 conf act: 1; GPR119 counter: 15
